Screening data from PubChem.
GRK2 inh: human GRK2 inhibition via aptamer displacement; P25098; bead flow cytometry, FAM-aptamer displacement from GRK2; inhibition of aptamer binding, % at 10 µM; 0.59% of 330,000 active; AID 488847;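 active means inhibition of aptamer binding above 40%, roughly 3 SD of noise, on plates passing a quality check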;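 further: median bead fluorescence of bound FAM aptamer so fluorescent compounds give negative values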
Rce1 inhib: inhibitors of yeast Ras-converting enzyme; calls only; yeast membranes, quenched prenylated peptide cleavage fluorescence; 0.27% of 290,000 active;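 active means fall in fluorescence gain of 50% or more versus controls, with final raw signal at or below 3038400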
Target sequence (Q03530 whole entry, looked up): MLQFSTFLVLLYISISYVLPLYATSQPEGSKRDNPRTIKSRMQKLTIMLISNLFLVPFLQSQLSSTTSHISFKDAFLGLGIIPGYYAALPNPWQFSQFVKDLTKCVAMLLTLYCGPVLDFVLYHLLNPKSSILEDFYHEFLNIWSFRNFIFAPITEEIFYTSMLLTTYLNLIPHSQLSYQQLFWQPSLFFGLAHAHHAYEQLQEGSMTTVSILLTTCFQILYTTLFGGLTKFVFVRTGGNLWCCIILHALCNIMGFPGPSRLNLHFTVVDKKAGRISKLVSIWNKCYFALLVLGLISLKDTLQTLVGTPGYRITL
Rtt109 HAT inh: inhibitors of Candida albicans Rtt109/Vps75 histone acetyltransferase; purified Rtt109/Vps75, ThioGlo CoA-SH fluorescence, 4 h; 0.16% of 330,000 active; inhibition, % at 34.9 µM; Q5AAJ8;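 active means inhibition of at least 50% in every replicate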
HDAC3 inhib: blocks human histone deacetylase 3; AID 2718; O15379; inhibition, % at 8.3 µM; 0.15% of 320,000 active; recombinant HDAC3, fluorogenic peptide/trypsin coupled, fluorescence; in the data active means inhibition above about 26%, passing the limit was not always enough
Efflux pump inh: antifungal efflux pump inhibition, Nile Red retention | S. cerevisiae Candida pump triplex | inhibition, % at 10 µM | 0.44% of 330,000 active | AID 485275;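 active means plate passing quality check with inhibition over a set limit, or well fluorescence over plate mean plus 4 SD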;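 further: Nile Red retained in pooled yeast measured as flow cytometry median fluorescence; higher means more Nile Red kept so more efflux inhibition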
ALR inh: blocks human ALR sulfhydryl oxidase activity; P55789; purified ALR, DTT oxidation, H2O2 HRP-luminol luminescence; inhibition, % (concentration not given with the values); 3.8% of 290,000 active;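 active means mean replicate inhibition above about 79%, with every replicate also reaching it, limit read from the data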
Target sequence (P55789 whole entry, looked up): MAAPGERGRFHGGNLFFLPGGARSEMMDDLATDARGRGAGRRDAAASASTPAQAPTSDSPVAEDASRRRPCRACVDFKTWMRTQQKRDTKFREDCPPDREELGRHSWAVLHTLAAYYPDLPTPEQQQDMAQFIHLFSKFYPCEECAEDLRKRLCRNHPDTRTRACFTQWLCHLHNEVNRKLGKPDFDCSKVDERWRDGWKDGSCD
Yeast cmpd fluor: compound fluorescence in yeast efflux pump counter-screen; shares compounds with Efflux pump inh; S. cerevisiae AD/pABC3, flow cytometry; fluorescence ratio to DMSO, % at 10 µM; 4% of 1,700 active; AID 588517;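 active means fluorescence ratio to DMSO above its plate's cutoff, the plate mean ratio plus 5 SD, cut at about 210% in these data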;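 further: unstained yeast with no Nile Red so the signal is compound autofluorescence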
Mdr1 pump inh: blocks the Candida albicans Mdr1 efflux pump in yeast; shares compounds with Efflux pump inh; S. cerevisiae AD/CaMDR1, Nile Red efflux, flow cytometry; inhibition, % at 10 µM; 1% of 1,700 active; AID 588518; in the data active means inhibition above about 26%;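 further: higher means more Nile Red retained so more efflux inhibition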
Cdr2 pump inh: blocks the Candida albicans Cdr2 efflux pump in yeast | Nile Red retention ratio vs DMSO, % at 10 µM | shares compounds with Efflux pump inh | 4% of 1,700 active | S. cerevisiae AD/CaCDR2, Nile Red retention, flow cytometry; in the data active means Nile Red retention ratio vs DMSO above about 190%;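 further: higher ratio means more blocking of Cdr2 efflux of the dye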
CaCdr1 efflux inh: blocks the Candida albicans Cdr1 efflux pump in yeast; shares compounds with Efflux pump inh; S. cerevisiae AD/CaCDR1, Nile Red efflux, flow cytometry; inhibition, % at 10 µM; 1% of 1,700 active;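 active means inhibition above the screen-wide mean plus twice its standard deviation, cut at about 32% in these data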
A number is an active result. This is a sample that favours compounds with a hit; in the whole collection about 4.5% have one here.

Cc1c(CCOC(=O)C23CC4CC(CC(C)(C4)C2)C3)sc[n+]1Cc1ccccc1 was read as GRK2 inh inactive, Rce1 inhib inactive, Rtt109 HAT inh inactive, HDAC3 inhib inactive, Efflux pump inh 1.2, ALR inh inactive, Yeast cmpd fluor inactive, Mdr1 pump inh inactive, Cdr2 pump inh active and CaCdr1 efflux inh inactive.
Screening CCOCCCNC(=O)CCc1ccc(-n2cnc3cccnc32)cc1 returned GRK2 inh inactive, Rce1 inhib inactive, Rtt109 HAT inh inactive, HDAC3 inhib inactive, Efflux pump inh inactive and ALR inh inactive.
Screening O=C(CCN1C(=O)/C(=C/c2ccc(F)cc2)SC1=S)NCCCn1ccnc1 returned GRK2 inh inactive, Rce1 inhib inactive, Rtt109 HAT inh inactive, HDAC3 inhib inactive, Efflux pump inh 2.1, ALR inh inactive, Yeast cmpd fluor inactive, Mdr1 pump inh inactive, Cdr2 pump inh inactive and CaCdr1 efflux inh inactive.
For O=C(O)c1ccccc1N/C=C\[N+](=O)[O-] the results were GRK2 inh inactive, Rce1 inhib inactive, Rtt109 HAT inh inactive, HDAC3 inhib inactive, Efflux pump inh 0.7, ALR inh inactive, Yeast cmpd fluor inactive, Mdr1 pump inh inactive, Cdr2 pump inh inactive and CaCdr1 efflux inh inactive.
Screening Cc1ccc(N2CC(O)Cn3c2nc2c3c(=O)n(C)c(=O)n2C)cc1 (centres undefined) returned GRK2 inh inactive, Rce1 inhib inactive, Rtt109 HAT inh inactive, HDAC3 inhib inactive, Efflux pump inh inactive and ALR inh inactive.
`COc1ccccc1CNC(=O)C(=O)NCC1OCCN1S(=O)(=O)c1ccc(Br)cc1` (centres undefined) gave GRK2 inh inactive, Rce1 inhib inactive, Rtt109 HAT inh inactive, HDAC3 inhib inactive, Efflux pump inh inactive, ALR inh inactive, Yeast cmpd fluor inactive, Mdr1 pump inh inactive, Cdr2 pump inh inactive and CaCdr1 efflux inh inactive.
Screening Cn1c(-c2ccccc2O)cc2ccccc21 returned GRK2 inh inactive, Rce1 inhib inactive, Rtt109 HAT inh inactive, HDAC3 inhib inactive, Efflux pump inh 0.2, Yeast cmpd fluor inactive, Mdr1 pump inh inactive, Cdr2 pump inh inactive and CaCdr1 efflux inh inactive.
`CCOc1ccc(CCNC(=O)COC(=O)c2cc([N+](=O)[O-])ccc2N2CCOCC2)cc1OCC` gave GRK2 inh inactive, Rce1 inhib inactive, Rtt109 HAT inh inactive, HDAC3 inhib inactive, Efflux pump inh 9.2, ALR inh inactive, Yeast cmpd fluor inactive, Mdr1 pump inh inactive, Cdr2 pump inh inactive and CaCdr1 efflux inh inactive.
`CCCOc1ccc(C(=O)Nc2ccc(NC(=O)c3cccs3)cc2)cc1` gave GRK2 inh inactive, Rce1 inhib inactive, Rtt109 HAT inh inactive, HDAC3 inhib inactive, Efflux pump inh 1.7, Yeast cmpd fluor inactive, Mdr1 pump inh inactive, Cdr2 pump inh inactive and CaCdr1 efflux inh inactive.
Cc1noc(C)c1C(=O)NCCc1c(C)[nH]c2ccccc12 was read as GRK2 inh inactive, Rce1 inhib inactive, Rtt109 HAT inh inactive, HDAC3 inhib inactive, Efflux pump inh inactive and ALR inh inactive.
For O=C(C[n+]1cc(-c2ccc(Cl)c(Cl)c2)n2c1CCC2)N1c2ccccc2Sc2ccccc21 the results were GRK2 inh inactive, Rce1 inhib inactive, Rtt109 HAT inh 57.1, HDAC3 inhib inactive, Efflux pump inh 4.3, Yeast cmpd fluor inactive, Mdr1 pump inh inactive, Cdr2 pump inh inactive and CaCdr1 efflux inh inactive.
`Cc1c(CN2CCC(Oc3ccc(C(=O)N4CCCCC4)cc3)CC2)cnn1C` gave GRK2 inh inactive, Rce1 inhib inactive, Rtt109 HAT inh inactive, HDAC3 inhib inactive, Efflux pump inh inactive and ALR inh inactive.
COc1ccc(CCNC(=O)CSc2nn(-c3ccccc3)c(=S)s2)cc1 was read as GRK2 inh inactive, Rce1 inhib inactive, Rtt109 HAT inh inactive, HDAC3 inhib inactive, Efflux pump inh inactive and ALR inh inactive.
`Cc1cccc(NC(=O)C(C)Oc2ccc(C)nc2[N+](=O)[O-])c1` (centres undefined) gave GRK2 inh inactive, Rtt109 HAT inh inactive, HDAC3 inhib inactive and Efflux pump inh inactive.
